Test results from PubChem BioAssay (Tox21).
Results filed as inconclusive are left out. A call without a number means that no potency is given here. Values without a mark were called inactive. The source made the active and inactive calls. Unless noted, the call rests on the fitted dose curve; in most records, active means well fitted curve in the direction sought with a large enough effect in the repeat runs; inconclusive means weak or mixed curves; inactive means no such curve, though single readings can be large; an effect the other way counts as inactive or inconclusive. Where a SMILES comes first, the peptide text is derived from it. [ ]: non-standard residue; d: D form. pGlu = O=C1CC[C@@H](C(=O)O)N1

Tests used:
[1] = qHTS assay to identify small molecule antagonists of the estrogen related receptor (ERR) signaling pathway from Tox21 library - cell viability counter screen (AID 1224834); further: nearly all actives have a fitted effect of over 30% in size
How it was run: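 Counter screen run in ERR cells (2,000 cells/well): cells pre-incubated 6 h, then treated with compounds for 17.5 h at 37 C. Fluorescence was read 30 min after CellTiter-Fluor addition.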

[2] = qHTS assay to identify small molecule agonists of the constitutive androstane receptor (CAR) signaling pathway - cell viability counter screen (AID 1224836); further: series mostly up to about 92 µM; nearly all actives have a fitted effect of over 45% in size
How it was run: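 Double-stable HepG2 hepatoma cells (hCAR plus CYP2B6-2.2kb) are treated for 23 h at 37 C with test compounds in 15-point concentration series. PK11195 at 0.75 uM final is co-added. Cell viability is quantified by CellTiter-Fluor.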

[3] = biological target: Nuclear receptor subfamily 1 group I member 3 (Homo sapiens) (UniProt Q14994); assay: qHTS assay to identify small molecule agonists of the constitutive androstane receptor (CAR) signaling pathway (AID 1224839); further: nearly all actives have a fitted effect of over 15% in size; further: potency means the concentration at half of the fitted maximal effect; on activation: series mostly up to about 92 µM
How it was run: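 Readout: firefly luciferase luminescence via ONE-Glo. System: HepG2 double-stable for hCAR and CYP2B6-2.2kb. Conditions: 15-point compound titration, PK11195 at 0.75 uM final, 24 h incubation.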

[4] = qHTS assay to identify small molecule antagonists of the estrogen related receptor signaling pathway with the pleiotropic PPARgamma coactivator (PGC) from Tox21 10K library - cell viability counter screen (AID 1224840; active means well fitted cell-killing curve with a large enough effect in the repeat runs, not every such curve was filed as active; further: nearly all actives have a fitted effect of over 40% in size)
How it was run: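 Readout: fluorescence intensity from CellTiter-Fluor after 30 min at 37 C/5% CO2. Preceded by 17.5 h treatment of PGC/ERR cells with DMSO-dissolved compounds, added 6 h post-seeding.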

[5] = qHTS assay to identify small molecule antagonists of the constitutive androstane receptor (CAR) signaling pathway - cell viability counter screen (AID 1224837); further: series mostly up to about 92 µM; nearly all actives have a fitted effect of over 45% in size
How it was run: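 CITCO at 50 nM final was added alongside compounds (15 concentrations) to double-stable hCAR/CYP2B6-2.2kb HepG2 cells. Following 23 hr at 37 C, cell viability was quantified by CellTiter-Fluor fluorescence intensity.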

[6] = biological target: Thyrotropin receptor (Homo sapiens) (UniProt P16473); assay: qHTS assay to identify small molecule agonists of the thyroid stimulating hormone receptor (TSHR) signaling pathway (AID 1224843; calls by dose curve; further: nearly all actives have a fitted effect of over 45% in size)
How it was run: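 Using 15 concentrations per compound in triplicate, cAMP production was monitored in TSHR-HEK293 cells after 30 min compound incubation at RT; HTRF reagents followed, with fluorescence intensity recorded after 1 h.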

[7] = qHTS assay to identify small molecule agonists of the estrogen related receptor signaling pathway with the pleiotropic PPARgamma coactivator (PGC) from Tox21 10K library (AID 1224842); further: nearly all actives have a fitted effect of over 15% in size
How it was run: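 PGC/ERR reporter cells (NTP line) were seeded 2,000 per well, rested 6 h at 37 C/5% CO2, then pin-dosed with compounds in DMSO for 18 h at 37 C; luciferase read by One-Glo luminescence after 30 min at room temperature.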

[8] = biological target: Luciferin 4-monooxygenase (Photinus pyralis) (UniProt P08659); assay: qHTS assay to identify small molecule inhibitors of firefly luciferase (AID 1224835); further: nearly all actives have a fitted effect of over 25% in size; further: potency means the concentration at half of the fitted maximal effect; on activity change, negative = inhibition: series mostly up to about 120 µM
How it was run: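 Quantitative HTS format; KM concentrations of both substrates. Purified P. pyralis FLuc activity quantified from luminescence images.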

[9] = biological target: Nuclear receptor subfamily 1 group I member 3 (Homo sapiens) (UniProt Q14994); assay: qHTS assay to identify small molecule antagonists of the constitutive androstane receptor (CAR) signaling pathway (AID 1224838); further: nearly all actives have a fitted effect of over 40% in size
How it was run: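 Inhibition of CITCO-driven (50 nM final) CYP2B6 reporter expression is measured in HepG2 cells stably carrying hCAR. Fifteen compound concentrations are applied for 24 h at 37 C, followed by luciferase luminescence.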

[10] = qHTS assay to identify small molecule antagonists of the estrogen related receptor signaling pathway with the pleiotropic PPARgamma coactivator (PGC) from Tox21 10K library (AID 1224841; call rule not given here; further: series mostly up to about 92 µM; actives are mostly falling curves and most rising ones were filed inactive; nearly all actives have a fitted effect of over 50% in size)
How it was run: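 One-Glo luminescence, measured after half an hour at room temperature, quantified reporter output of PGC/ERR cells. These had been plated at 2,000 per well, incubated 6 h, dosed with compounds in DMSO, then kept 18 h at 37 C.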

Chain of Thyrotropin receptor (Homo sapiens) (P16473 whole entry, looked up): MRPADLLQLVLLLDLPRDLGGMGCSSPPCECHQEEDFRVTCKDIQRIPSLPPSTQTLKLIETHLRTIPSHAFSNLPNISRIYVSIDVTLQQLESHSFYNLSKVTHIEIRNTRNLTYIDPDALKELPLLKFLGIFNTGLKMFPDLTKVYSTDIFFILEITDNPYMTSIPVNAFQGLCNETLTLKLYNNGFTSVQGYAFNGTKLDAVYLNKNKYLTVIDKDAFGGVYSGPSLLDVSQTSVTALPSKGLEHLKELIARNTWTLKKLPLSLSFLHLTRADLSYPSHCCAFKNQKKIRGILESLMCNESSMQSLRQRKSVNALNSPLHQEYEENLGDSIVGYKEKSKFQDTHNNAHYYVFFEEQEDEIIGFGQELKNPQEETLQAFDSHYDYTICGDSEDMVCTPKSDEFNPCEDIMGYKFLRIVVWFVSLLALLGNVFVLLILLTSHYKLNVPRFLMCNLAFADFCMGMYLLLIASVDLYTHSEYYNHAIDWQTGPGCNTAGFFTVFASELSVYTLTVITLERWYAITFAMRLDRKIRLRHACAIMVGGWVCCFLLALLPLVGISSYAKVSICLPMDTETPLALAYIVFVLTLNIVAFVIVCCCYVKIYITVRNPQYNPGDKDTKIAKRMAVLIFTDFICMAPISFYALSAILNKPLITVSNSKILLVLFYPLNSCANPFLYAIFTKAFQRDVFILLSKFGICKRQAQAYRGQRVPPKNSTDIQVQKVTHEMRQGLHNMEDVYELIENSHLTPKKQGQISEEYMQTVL
Chain of Luciferin 4-monooxygenase (Photinus pyralis) (P08659 whole entry, looked up): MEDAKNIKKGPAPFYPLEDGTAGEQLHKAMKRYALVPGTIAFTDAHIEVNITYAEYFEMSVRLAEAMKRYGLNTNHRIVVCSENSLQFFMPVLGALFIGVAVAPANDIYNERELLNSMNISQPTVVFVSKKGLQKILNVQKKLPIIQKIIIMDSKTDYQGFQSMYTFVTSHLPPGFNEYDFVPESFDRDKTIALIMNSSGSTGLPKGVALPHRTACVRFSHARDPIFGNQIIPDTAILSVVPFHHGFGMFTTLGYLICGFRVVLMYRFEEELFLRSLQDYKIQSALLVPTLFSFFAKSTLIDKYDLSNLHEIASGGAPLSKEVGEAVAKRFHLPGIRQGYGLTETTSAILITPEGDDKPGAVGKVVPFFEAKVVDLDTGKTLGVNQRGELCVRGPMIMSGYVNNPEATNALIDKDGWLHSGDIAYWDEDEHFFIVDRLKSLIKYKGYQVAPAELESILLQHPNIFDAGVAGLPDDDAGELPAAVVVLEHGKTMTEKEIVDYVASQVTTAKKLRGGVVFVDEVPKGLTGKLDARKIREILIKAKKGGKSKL
Chain of Nuclear receptor subfamily 1 group I member 3 (Homo sapiens) (Q14994 whole entry, looked up): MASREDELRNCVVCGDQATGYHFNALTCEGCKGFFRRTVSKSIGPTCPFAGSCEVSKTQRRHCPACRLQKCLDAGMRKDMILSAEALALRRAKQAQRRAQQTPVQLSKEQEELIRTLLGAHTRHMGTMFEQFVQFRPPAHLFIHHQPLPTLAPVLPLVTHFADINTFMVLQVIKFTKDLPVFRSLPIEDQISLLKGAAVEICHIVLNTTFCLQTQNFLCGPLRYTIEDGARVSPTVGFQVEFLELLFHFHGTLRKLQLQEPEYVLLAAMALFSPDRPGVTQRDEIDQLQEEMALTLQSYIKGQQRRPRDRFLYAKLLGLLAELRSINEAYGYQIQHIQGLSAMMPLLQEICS

CCN1CCOCC1
Potency [1]: inactive
outcome [2]: inactive
Potency [3]: inactive
outcome [4]: inactive

CC(C)NNC(=O)c1ccncc1
Potency [1]: inactive
outcome [2]: inactive
outcome [5]: inactive
outcome [4]: inactive
Potency [6]: inactive

Cc1ccc(C(=O)Nc2ccc(S(=O)(=O)O)c3cc(S(=O)(=O)O)cc(S(=O)(=O)O)c23)cc1NC(=O)c1cccc(NC(=O)Nc2cccc(C(=O)Nc3cc(C(=O)Nc4ccc(S(=O)(=O)O)c5cc(S(=O)(=O)O)cc(S(=O)(=O)O)c45)ccc3C)c2)c1
Potency [1]: inactive
outcome [2]: inactive
outcome [5]: inactive
outcome [4]: inactive
Potency [7]: inactive
Potency [6]: inactive

O=S(=O)(O)c1cccc2c(S(=O)(=O)O)cccc12
Potency [8]: inactive
outcome [2]: inactive
outcome [5]: inactive
Potency [9]: inactive
Potency [3]: inactive
outcome [4]: inactive
Potency [7]: inactive
Potency [6]: inactive

CC12CCC(C(=O)C1=O)C2(C)C (stereo not given)
Potency [1]: inactive
outcome [2]: inactive
outcome [5]: inactive
outcome [4]: inactive

Nc1c2c(nc3c1CCC3)CCCC2
Potency [8]: inactive
outcome [2]: inactive
outcome [5]: inactive
Potency [9]: inactive
Potency [3]: inactive
outcome [4]: inactive
Potency [10]: inactive
Potency [7]: inactive

CC(=O)Nc1ccc(OCC(O)CNC(C)C)cc1 (stereo not given)
Potency [8]: inactive
outcome [2]: inactive
outcome [5]: inactive
Potency [9]: inactive
Potency [3]: inactive
outcome [4]: inactive
Potency [6]: inactive

CC(=O)c1ccccc1[N+](=O)[O-]
Potency [8]: inactive
outcome [2]: inactive
outcome [5]: inactive
Potency [9]: inactive
Potency [3]: inactive
outcome [4]: inactive
Potency [7]: inactive
Potency [6]: inactive

CN1CCC(=C2c3ccccc3CCc3cccnc32)CC1
Potency [1]: inactive
outcome [2]: inactive
outcome [5]: inactive
Potency [3]: inactive
outcome [4]: inactive
Potency [6]: inactive

NO
Potency [1]: inactive
outcome [2]: inactive
outcome [5]: inactive
outcome [4]: inactive
Potency [6]: inactive

[K+]
Potency [8]: inactive
outcome [2]: inactive
outcome [5]: inactive
Potency [9]: inactive
Potency [3]: inactive
outcome [4]: inactive
Potency [6]: inactive

CCNC(=O)[C@@H]1CCCN1C(=O)[C@H](CCCN=C(N)N)NC(=O)[C@H](CC(C)C)NC(=O)CNC(=O)[C@H](Cc1ccc(O)cc1)NC(=O)[C@H](CO)NC(=O)[C@H](Cc1c[nH]c2ccccc12)NC(=O)[C@H](Cc1cnc[nH]1)NC(=O)[C@@H]1CCC(=O)N1 ([pGlu]HWSYGLRP-NHEt)
Potency [8]: inactive
outcome [2]: inactive
Potency [3]: inactive
outcome [4]: inactive
Potency [7]: inactive
Potency [6]: inactive

C[N+]12CCC(CC1)C(OC(=O)C(O)(c1ccccc1)c1ccccc1)C2 (stereo not given)
Potency [8]: inactive
outcome [2]: inactive
outcome [5]: inactive
Potency [3]: inactive
outcome [4]: inactive
Potency [7]: inactive
Potency [6]: inactive

CC[N+](CC)(CC(=O)Nc1c(C)cccc1C)Cc1ccccc1 (tested in a mixture with another compound)
outcome [2]: inactive
outcome [5]: inactive
outcome [4]: inactive

CCOC(=O)C1=NOC(c2ccccc2)(c2ccccc2)C1
outcome [2]: inactive
outcome [4]: inactive

c1ccc(Cc2ccccc2)cc1
Potency [8]: inactive
outcome [2]: inactive
outcome [5]: inactive
outcome [4]: inactive

CCCCCC(=O)OCCc1ccccc1
outcome [2]: inactive
Potency [9]: inactive
Potency [3]: inactive
outcome [4]: inactive
Potency [10]: inactive
Potency [7]: inactive
Potency [6]: inactive

CCCCCC(C)N (stereo not given)
Potency [8]: inactive
outcome [2]: inactive
outcome [5]: inactive
Potency [9]: inactive
outcome [4]: inactive
Potency [6]: inactive

C[C@H]1[C@H](NC(=O)/C(=N/OC(C)(C)C(=O)O)c2csc(N)n2)C(=O)N1S(=O)(=O)O (stereo in doubt)
outcome [2]: inactive
outcome [5]: inactive
Potency [9]: inactive
Potency [3]: inactive
outcome [4]: inactive
Potency [6]: inactive

CCC1C(=O)OCC1Cc1cncn1C (stereo not given)
Potency [8]: inactive
outcome [2]: inactive
outcome [5]: inactive
Potency [6]: inactive

C[N+](C)(C)CCCCCCCCCC[N+](C)(C)C
Potency [8]: inactive
outcome [2]: inactive
outcome [5]: inactive
Potency [9]: inactive
Potency [3]: inactive
outcome [4]: inactive
Potency [6]: inactive

CC1=NN(c2cccc(S(=O)(=O)O)c2)C(=O)C1
Potency [8]: inactive
outcome [2]: inactive
outcome [5]: inactive
Potency [3]: inactive
outcome [4]: inactive
Potency [7]: inactive
Potency [6]: inactive

Cc1ccc(-c2ncc(Cl)cc2-c2ccc(S(C)(=O)=O)cc2)cn1
Potency [8]: inactive
outcome [2]: inactive
outcome [5]: inactive
outcome [4]: inactive
Potency [6]: inactive

CN1CCN(c2cc3c(nn2)Oc2ccccc2N3C)CC1
viability change, negative = cytotoxic [2]: -2.12% [at 19 µM]
activity, negative = inhibition [9]: 125% [at 19 µM]
Potency [3]: 5.8 µM (active)
viability change, negative = cytotoxic [4]: 2.34% [at 19 µM]
activation [6]: -2.7% [at 19 µM]

C[N+]1(C)[C@@H]2CC(OC(=O)[C@H](CO)c3ccccc3)C[C@H]1[C@@H]1O[C@@H]12 (stereo not given in full)
outcome [2]: inactive
outcome [5]: inactive
Potency [6]: inactive

CCCCCCCCCCCCCCCCCCO
Potency [8]: inactive
outcome [2]: inactive
outcome [5]: inactive
Potency [9]: inactive
Potency [3]: inactive
outcome [4]: inactive
Potency [6]: inactive

c1ccc2sc(SN3CCOCC3)nc2c1
outcome [2]: inactive
Potency [9]: inactive
outcome [4]: inactive
Potency [10]: inactive
Potency [7]: inactive
Potency [6]: inactive

COc1cc2c(cc1OC)-c1cc3ccc(OC)c(OC)c3c[n+]1CC2
Potency [8]: inactive
outcome [2]: inactive
outcome [5]: inactive
Potency [7]: inactive

CCOc1ccc2nc(S(N)(=O)=O)sc2c1
Potency [8]: 34.7 µM (active)
outcome [2]: inactive
outcome [5]: inactive
Potency [3]: 7.5 µM (active)
outcome [4]: inactive
Potency [6]: inactive

CC(C)C1CCC(O)CC1 (stereo not given)
Potency [8]: inactive
outcome [2]: inactive
Potency [9]: inactive
Potency [3]: inactive
outcome [4]: inactive
Potency [6]: inactive

CNCCO
Potency [8]: inactive
outcome [2]: inactive
outcome [5]: inactive
outcome [4]: inactive
Potency [6]: inactive

CCOc1c(N2CCOCC2)cnn(C)c1=O
outcome [2]: inactive
outcome [4]: inactive
Potency [6]: inactive

Cc1ccnc(NS(=O)(=O)c2ccc(N)cc2)n1
Potency [8]: inactive
outcome [5]: inactive
outcome [4]: inactive
Potency [10]: inactive
Potency [7]: inactive
Potency [6]: inactive

Cc1nc2ccc(CN(C)c3ccc(C(=O)N[C@@H](CCC(=O)O)C(=O)O)s3)cc2c(=O)[nH]1
Potency [8]: inactive
outcome [2]: inactive
outcome [5]: inactive
Potency [9]: inactive
Potency [3]: inactive
outcome [4]: inactive
Potency [6]: inactive

CCCCCCCCCCOc1cc2c(=O)c(C(=O)OCC)c[nH]c2cc1OCC
activity change, negative = inhibition [8]: -1.76% [at 10.5 µM]
viability change, negative = cytotoxic [2]: 4.44% [at 8.39 µM]
activity, negative = inhibition [9]: 5.74% [at 8.39 µM]
activation [3]: -0.235% [at 8.39 µM]
viability change, negative = cytotoxic [4]: 9.28% [at 8.39 µM]
activation [6]: -0.126% [at 8.39 µM]

Clc1cc(Cl)c(Cl)nc1Cl
Potency [8]: inactive
outcome [2]: inactive
Potency [9]: inactive
Potency [3]: inactive
outcome [4]: inactive
Potency [10]: inactive
Potency [7]: inactive
Potency [6]: inactive

Cc1onc(-c2c(Cl)cccc2Cl)c1C(=O)Cl
Potency [8]: inactive
outcome [2]: inactive
outcome [5]: inactive
Potency [3]: inactive
outcome [4]: inactive
Potency [6]: inactive

COC(=O)C1=C(C)NC(C)=C(C(=O)OC(C)C)C1c1cccc2nonc12 (stereo not given)
Potency [8]: inactive
outcome [2]: inactive
Potency [9]: inactive
outcome [4]: inactive
Potency [7]: inactive
Potency [6]: inactive

NCCCC[C@H](N[C@@H](CCc1ccccc1)C(=O)O)C(=O)N1CCC[C@H]1C(=O)O
Potency [8]: inactive
outcome [2]: inactive
Potency [9]: inactive
outcome [4]: inactive

CC(COc1ccccc1)NN (stereo not given)
Potency [8]: inactive
outcome [2]: inactive
outcome [5]: inactive
Potency [3]: inactive
outcome [4]: inactive
Potency [10]: inactive
Potency [7]: inactive
Potency [6]: inactive

CC(=O)Oc1cccc(C)c1
outcome [2]: inactive
outcome [5]: inactive
Potency [9]: inactive
Potency [3]: inactive
outcome [4]: inactive
Potency [10]: inactive
Potency [7]: inactive
Potency [6]: inactive

C=CCCCCCCCCC(=O)OCC
Potency [8]: inactive
outcome [2]: inactive
Potency [9]: inactive
Potency [3]: inactive
outcome [4]: inactive
Potency [7]: inactive
Potency [6]: inactive

O=C(c1ccccc1O)c1ccccc1O
outcome [2]: inactive
outcome [5]: inactive
Potency [3]: inactive
outcome [4]: inactive
Potency [6]: inactive

O=C1CCCCCCCCCCCCCCO1
outcome [2]: inactive
outcome [5]: inactive
outcome [4]: inactive

Cc1ncc(COP(=O)(O)O)c(C=O)c1O
outcome [2]: inactive
outcome [5]: inactive
Potency [9]: inactive
Potency [3]: inactive
outcome [4]: inactive
Potency [6]: inactive

CC/C=C\CCOC(C)OCC (stereo not given)
outcome [2]: inactive
outcome [5]: inactive
Potency [9]: inactive
Potency [3]: inactive
outcome [4]: inactive
Potency [6]: inactive

CC1OC1C1CCC2(C)OC2C1 (stereo not given)
Potency [8]: inactive
outcome [2]: inactive
outcome [5]: inactive
Potency [9]: inactive
Potency [3]: inactive
outcome [4]: inactive
Potency [6]: inactive

CC(C(=O)O)c1cccc(Oc2ccccc2)c1 (stereo not given)
Potency [8]: inactive
outcome [2]: inactive
outcome [5]: inactive
Potency [3]: inactive
outcome [4]: inactive

NC(=O)NC1N=C([O][Al])NC1=O (stereo not given)
Potency [8]: inactive
outcome [2]: inactive
outcome [5]: inactive
outcome [4]: inactive
Potency [6]: inactive
